We go through two compounds from PubChem BioAssay AID2283334 (EPA ToxCast).

For the experiment, the target named is Grik1 (gene 29559) (UniProt P22756). Put plainly: NVS_IC_rKAR: NovaScreen (NVS) Ion Channel Assay for Kainic Acid Receptors (KAR). As to the method:
NVS_IC_rKAR is a biochemical, single-readout assay that uses extracted gene-proteins from Rat forebrain membranes in a tissue-based cell-free assay. Measurements were taken 1 hour after chemical dosing in a 48-well plate.NVS_IC_rKAR is one of one assay component(s) measured or calculated from the NVS_IC_rKAR assay. It is designed to make measurements of radioligand binding, a form of binding reporter, as detected with scintillation counting signals by Filter-based radiodetection technology.Data from the assay component NVS_IC_rKAR was analyzed into 1 assay endpoint. This assay endpoint, NVS_IC_rKAR, was analyzed in the positive analysis fitting direction relative to DMSO as the negative control and baseline of activity. […] Furthermore, this assay endpoint can be referred to as a primary readout, because the performed assay has only produced 1 assay endpoint. […]
Binding assays used specific radioligands (tritiated, iodinated) with non-radioactive competitive displacement ligands in agonist or antagonist protocols (as indicated) and various reference compounds and inhibitors to titrate specific binding to receptors and transporters. Most enzyme assays (CYPs, kinases, phosphatases, proteases, HDACs) used recombinant protein and specific substrates (fluorescence mostly, some colorimetric and radioactive) and inhibitors, followed by a biochemical separation of substrate and product. […]

SMILES strings stand for the structures. Inconclusive results are not listed. Activity calls are given as the source filed them. How the source made its calls: active means hit-call score of the fitted dose curve at least 0.9, where 1 is the maximum; inactive means score below 0.9.

Chain of Grik1 (gene 29559) (P22756 whole entry, looked up): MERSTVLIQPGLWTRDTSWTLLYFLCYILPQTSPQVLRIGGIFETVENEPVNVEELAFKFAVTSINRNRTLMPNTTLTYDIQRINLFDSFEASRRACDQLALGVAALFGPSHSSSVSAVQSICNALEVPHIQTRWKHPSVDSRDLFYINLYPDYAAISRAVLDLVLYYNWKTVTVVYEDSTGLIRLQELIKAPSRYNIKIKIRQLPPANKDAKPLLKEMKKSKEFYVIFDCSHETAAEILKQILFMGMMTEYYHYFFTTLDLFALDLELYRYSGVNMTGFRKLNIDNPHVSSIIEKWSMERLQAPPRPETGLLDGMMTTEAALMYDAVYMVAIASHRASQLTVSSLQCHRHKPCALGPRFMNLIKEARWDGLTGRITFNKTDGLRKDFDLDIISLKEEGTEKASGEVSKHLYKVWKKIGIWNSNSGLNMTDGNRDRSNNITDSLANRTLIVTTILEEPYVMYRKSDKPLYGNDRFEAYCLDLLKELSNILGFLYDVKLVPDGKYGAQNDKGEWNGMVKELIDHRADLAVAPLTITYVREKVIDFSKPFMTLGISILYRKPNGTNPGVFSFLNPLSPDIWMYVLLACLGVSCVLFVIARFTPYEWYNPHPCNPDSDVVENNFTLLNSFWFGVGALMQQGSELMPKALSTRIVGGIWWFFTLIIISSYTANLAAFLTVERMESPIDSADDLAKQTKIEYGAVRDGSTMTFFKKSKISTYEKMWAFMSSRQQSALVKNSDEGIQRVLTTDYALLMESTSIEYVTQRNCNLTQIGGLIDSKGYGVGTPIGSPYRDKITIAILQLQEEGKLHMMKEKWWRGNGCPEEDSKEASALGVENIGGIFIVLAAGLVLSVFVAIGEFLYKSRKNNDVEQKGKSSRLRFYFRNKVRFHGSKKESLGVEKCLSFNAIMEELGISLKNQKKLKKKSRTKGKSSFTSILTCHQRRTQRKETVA

On to `CCCCCCC(C)OC(=O)COc1nc(F)c(Cl)c(N)c1Cl` (configuration not stated), for which the AC50 – broadly, the concentration giving half of the maximal activity seen – was 30.2 µM (active).

With `CCCCCCCCCCCCCCCCCC(=O)O`, the AC50 is 1.4 µM (active).
